The results in this text go back to PubChem BioAssay.

Assay [1] addresses Cell division control protein 42 homolog (Homo sapiens) (UniProt P60953). Put plainly: activated mutant Cdc42 GTP-binding inhibitors, dose response, biochemical, multiplex bead flow cytometry, Bodipy-FL-GTP (AID 1333;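 active = fitted half-maximal concentration within the tested dose range, moderate curve steepness, a statistically real signal drop, and little compound fluorescence or tag-binding interference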). (In general: In flow cytometry, cells or beads pass a laser one at a time.)
Assay [2] shares this target. Put plainly: wildtype Cdc42 GTP-binding inhibitors, dose response, biochemical, multiplex bead flow cytometry, Bodipy-FL-GTP (AID 1334;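 active = fitted half-maximal concentration within the tested range, moderate curve steepness, significant signal drop, and little compound fluorescence or bead-linkage interference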). The note with it: bead-based flow cytometry, Bodipy-FL-GTP binding to GST-Cdc42; at 100 µM (top of the series) unless noted.
Assay [3] concerns the target GTPase HRas (Homo sapiens) (UniProt P01112). Put plainly: inhibitors of GTP binding to wildtype Ras, dose response, biochemical, multiplex bead flow cytometry (AID 1335). The note with it: bead-based flow cytometry, Bodipy-GTP binding to GST-Ras; at 100 µM (top of the series) unless noted.
The subject of assay [4] is Ras-related protein Rab-7a (dog), GTP binding. Put plainly: Rab7 GTP binding inhibitors, potency, dose response, biochemical, wildtype, multiplex bead flow cytometry (AID 1336; call rule not given here).
Assay [5] addresses Ras-related C3 botulinum toxin substrate 1 (Homo sapiens) (UniProt P63000). Briefly: wildtype Rac1 GTP binding inhibitors, dose response, biochemical, multiplex bead flow cytometry (AID 1340;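 active = dose curve with midpoint inside tested range, moderate steepness, plateau gap beyond fit error, low compound glow and bead-link interference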). The following applies: GST-Rac1 beads, Bodipy-FL-GTP binding; at 100 µM (top of the series) unless noted.
For assay [6], the target named is GTPase HRas (Homo sapiens) (UniProt P01112). Briefly: activated Ras mutant GTP binding inhibitors, dose response, biochemical, multiplex bead flow cytometry (AID 1341;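 active = dose-response curve with midpoint inside the tested range, moderate steepness, significant amplitude and little compound fluorescence or bead-attachment interference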;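 note: GST-tagged constitutively activated Ras mutant immobilized on beads and multiplexed with other GTPases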).
Assay [7] deals with Regulator of G-protein signaling 16 (Homo sapiens) (UniProt O15492). Briefly: modulators of RGS–Galpha-o binding, primary screen, biochemical, multiplexed beads, flow cytometry, RGS4/7/8/16/19 (AID 1504).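 Note: fluorescently labeled Galpha-o bound to GDP with aluminium fluoride binding biotinylated RGS beads.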 The following applies: multiplexed bead flow cytometry, measured here: RGS16 interaction, at 10 µM.
For assay [8], the target named is Regulator of G-protein signaling 19 (Homo sapiens) (UniProt P49795). Described as above. The following applies: multiplexed bead flow cytometry, measured here: RGS19 interaction, at 10 µM.
The target in assay [9] is Regulator of G-protein signaling 7 (Homo sapiens) (UniProt P49802). The description is as above. The note with it: multiplexed bead flow cytometry, measured here: RGS7 interaction, at 10 µM.
Assay [10] deals with Regulator of G-protein signaling 8 (Homo sapiens) (UniProt P57771). The assay is described as above. The following applies: multiplexed bead flow cytometry, measured here: RGS8 interaction, at 10 µM.
Assay [11] can be described thus: disruption of biotin probe capture by avidin, counter-screen for RGS protein interaction modulators, biochemical, flow cytometry, bead-based (AID 1783;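 active = inhibition above 50%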;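 note: median green fluorescence of gated singlet beads compared with DMSO control wells; 0% = DMSO wells and 100% = complete loss of bead fluorescence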). The note with it: streptavidin beads, fluorescein-biotin binding; at 10 µM, stronger effect = higher value.
The target in assay [12] is Guanine nucleotide-binding protein G(o) subunit alpha (Homo sapiens) (UniProt P09471). Put plainly: RGS8-Galphao binding modulators, confirmation, biochemical, multiplexed bead flow cytometry, single concentration (AID 1836; in the data active = binding response below about 72% or above about 130%; inactive = in between;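 note: Galphao activated as GDP AlF4 complex before binding bead RGS8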). The note with it: bead-based flow cytometry RGS8-Galphao binding, fluorescence; at 10 µM; actives lie on both sides.
For assay [13] the target is unchanged. Put plainly: RGS7-Galphao binding modulators, confirmation, biochemical, multiplexed bead flow cytometry, single concentration (AID 1837; in the data active = response below about 75% or above about 130%; inactive = in between;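 note: fluorescent Galphao activated with GDP and aluminum fluoride binding bead-coupled RGS7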). The note with it: bead-based flow cytometry RGS7-Galphao binding; at 10 µM; actives lie on both sides.
In assay [14] the target is Regulator of G-protein signaling 16 (Homo sapiens) + Guanine nucleotide-binding protein G(o) subunit alpha (Homo sapiens) (UniProt O15492+P09471). Put plainly: modulators of RGS16-Galphao protein binding, confirmation, biochemical, single concentration, multiplexed bead flow cytometry (AID 1838; in the data active = response below about 74% or above about 130%; inactive = in between;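 note: Galphao activated as the GDP aluminium fluoride complex binding bead-coupled RGS16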). The note with it: bead-based flow cytometry, at 10 µM, actives lie on both sides.

Assay [15] has as its target Guanine nucleotide-binding protein G(o) subunit alpha (Homo sapiens) (UniProt P09471). Put plainly: modulators of RGS4-Galphao protein binding, confirmation, biochemical, single concentration, multiplexed bead flow cytometry (AID 1840; in the data active = binding response below about 74% or above about 130%; inactive = in between). The following applies: at 10 µM, actives lie on both sides.
In assay [16] the target is Guanine nucleotide-binding protein G(o) subunit alpha (Homo sapiens) + Regulator of G-protein signaling 19 (Homo sapiens) (UniProt P09471+P49795). Briefly: regulators of RGS19-Galphao binding, confirmation, biochemical, single point, multiplexed bead flow cytometry (AID 1841; in the data active = response below about 50% or above about 160%; inactive = in between;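 note: 100% = no compound control and 0% = blank background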). The following applies: bead-based flow cytometry RGS19-Galphao binding; at 10 µM; actives lie on both sides.

Assay [17] can be described thus: LAP4-GFP expression modulators in yeast, confirmation, cell-based, second cherry pick, flow cytometry (AID 2621;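 active = GFP signal as percent of the solvent control above about 150%, meaning raised reporter expression, limit read from the data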;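 note: ratio of well median GFP fluorescence to plate DMSO mean so 100% = DMSO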). The following applies: S. cerevisiae LAP4-GFP strain, 3 h, at 10 µM, stronger effect = higher value.
A short description of assay [18]: modulators of MEP2-GFP levels in yeast, confirmation, S. cerevisiae, flow cytometry GFP, second cherry picks (AID 2622;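 active = GFP signal above 150% of the solvent control wells, that is a rise of more than half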;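 note: median channel GFP fluorescence of all gated yeast cells per well; ratio of median GFP to plate DMSO average so 100% = DMSO level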). The following applies: S. cerevisiae MEP2-GFP strain, 3 h, at 10 µM, stronger effect = higher value.
Assay [19] in a line: RPL19A-GFP modulators in TOR pathway yeast, confirmation, cell-based, S. cerevisiae, flow cytometry, second cherry pick (AID 2623;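 active = under 65% GFP response relative to DMSO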;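 note: median GFP channel fluorescence per well over the all cells gate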). The following applies: S. cerevisiae RPL19A-GFP strain, 3 h, at 10 µM, stronger effect = lower value, 100% means same as DMSO wells.
The nature of assay [20]: modulators of CIT2-GFP expression in yeast, confirmation, flow cytometry, second cherry pick, single plex (AID 2624;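 active = GFP response vs DMSO above about 150%, limit read from the data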;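 note: median green fluorescence per well over all gated yeast cells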). The following applies: S. cerevisiae CIT2-GFP strain, 3 h, at 10 µM, stronger effect = higher value, DMSO control wells read 100%.
Assay [21] is described as follows: AGP1-GFP expression modulators, hit retest, confirmation, cell-based, flow cytometry, S. cerevisiae, cherry pick set 2 (AID 2643;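 active = over 150 percent of DMSO response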;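 note: median GFP channel fluorescence over all cells without mother daughter split; sample median GFP divided by mean DMSO control so 100% equals DMSO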). The following applies: S. cerevisiae AGP1-GFP strain, 3 h, at 10 µM, stronger effect = higher value.

For some of these results: Potency and affinity values are given separately. The list shows a part of the results. The source made the active and inactive calls.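 Rule for the calls, unless noted: active = fitted half-maximal concentration within 10 nM to 100 µM, steepness 0.5 to 2, significant signal drop, low assay interference; inactive = the rest.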

Chain of GTPase HRas (Homo sapiens) (P01112 whole entry, looked up): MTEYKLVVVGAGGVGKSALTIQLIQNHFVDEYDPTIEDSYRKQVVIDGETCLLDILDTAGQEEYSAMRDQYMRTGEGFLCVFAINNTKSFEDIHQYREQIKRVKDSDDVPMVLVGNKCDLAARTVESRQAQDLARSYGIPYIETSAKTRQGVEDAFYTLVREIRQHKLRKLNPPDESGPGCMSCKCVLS
Chain of Guanine nucleotide-binding protein G(o) subunit alpha (Homo sapiens) (P09471 whole entry, looked up): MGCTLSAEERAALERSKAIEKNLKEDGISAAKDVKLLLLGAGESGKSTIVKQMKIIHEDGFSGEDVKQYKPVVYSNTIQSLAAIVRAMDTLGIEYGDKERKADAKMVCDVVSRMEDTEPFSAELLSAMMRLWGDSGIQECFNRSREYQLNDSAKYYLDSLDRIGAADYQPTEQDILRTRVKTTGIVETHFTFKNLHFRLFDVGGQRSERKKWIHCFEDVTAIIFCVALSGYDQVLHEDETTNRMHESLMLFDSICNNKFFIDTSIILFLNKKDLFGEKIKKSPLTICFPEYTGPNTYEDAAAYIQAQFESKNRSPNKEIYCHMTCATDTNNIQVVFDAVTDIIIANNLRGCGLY
Chain of Cell division control protein 42 homolog (Homo sapiens) (P60953 whole entry, looked up): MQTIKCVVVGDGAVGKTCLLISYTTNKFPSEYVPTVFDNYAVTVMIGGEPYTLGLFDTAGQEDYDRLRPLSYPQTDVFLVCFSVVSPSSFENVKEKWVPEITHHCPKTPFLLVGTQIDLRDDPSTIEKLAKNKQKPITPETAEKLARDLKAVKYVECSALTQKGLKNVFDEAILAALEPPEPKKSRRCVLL
Chain of Guanine nucleotide-binding protein G(o) subunit alpha (Homo sapiens) + Regulator of G-protein signaling 19 (Homo sapiens) (P09471 whole entry, looked up): as the sequence (P09471 whole entry, looked up) above
Chain of Guanine nucleotide-binding protein G(o) subunit alpha (Homo sapiens) + Regulator of G-protein signaling 19 (Homo sapiens) (P49795 whole entry, looked up): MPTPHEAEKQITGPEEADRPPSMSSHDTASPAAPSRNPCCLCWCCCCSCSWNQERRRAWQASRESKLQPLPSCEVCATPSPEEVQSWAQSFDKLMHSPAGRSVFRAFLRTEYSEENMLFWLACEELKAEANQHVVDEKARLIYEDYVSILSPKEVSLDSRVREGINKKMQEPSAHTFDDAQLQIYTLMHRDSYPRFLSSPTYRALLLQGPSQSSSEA
Chain of Regulator of G-protein signaling 16 (Homo sapiens) + Guanine nucleotide-binding protein G(o) subunit alpha (Homo sapiens) (O15492 whole entry, looked up): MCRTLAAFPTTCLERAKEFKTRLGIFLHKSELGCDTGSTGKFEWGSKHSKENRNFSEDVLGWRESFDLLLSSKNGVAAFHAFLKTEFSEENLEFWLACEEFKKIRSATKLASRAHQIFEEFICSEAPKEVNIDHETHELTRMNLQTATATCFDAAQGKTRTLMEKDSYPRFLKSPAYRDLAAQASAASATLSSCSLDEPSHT
Chain of Regulator of G-protein signaling 16 (Homo sapiens) + Guanine nucleotide-binding protein G(o) subunit alpha (Homo sapiens) (P09471 whole entry, looked up): as the sequence (P09471 whole entry, looked up) above

Regarding `Cc1cc(-c2n[nH]c(=S)n2/N=C/c2cc([N+](=O)[O-])ccc2Cl)n[nH]1`, the result in assay [1], in assay [4] and in assay [6] was inactive. Also, the fluorescence, percent of control (lower = inhibition) in assay [2] turned out to be 40.4%. Further, the GTP binding, percent of control in assay [3] was found to be 54.8%. Besides, the GTP binding signal, raw median fluorescence (lower = inhibition) (MCF (arbitrary fluorescence units)) in assay [5] came out at 105.

`Cc1ccc(OCCn2c(SCCC(=O)O)nc3ccccc32)cc1`: the compound was classed as inactive in assay [1], in assay [4] and in assay [6]. The fluorescence, percent of control (lower = inhibition) in [2] came out at 61.3%. In assay [3], the GTP binding, percent of control stood at 88.9%. The compound also had a GTP binding signal, raw median fluorescence (lower = inhibition) (MCF (arbitrary fluorescence units)) in assay [5] of 34.5.

Turning to `CCOc1cc(/C=C2/SC(=S)NC2=O)ccc1OC(=O)c1ccco1`, the compound was classed as inactive in assay [1], in assay [4] and in assay [6]. Also, in [2], the fluorescence, percent of control (lower = inhibition) was 33.4%. The GTP binding, percent of control in assay [3] is 83.7%. The GTP binding signal, raw median fluorescence (lower = inhibition) (MCF (arbitrary fluorescence units)) in [5] was found to be 208.

As for `O=[N+]([O-])c1ccccc1/C=C/C=N/n1c(-c2ccco2)n[nH]c1=S`, the result in assay [1], in assay [4] and in assay [6] was inactive. The compound further came in with a fluorescence, percent of control (lower = inhibition) in assay [2] of 28.1%. Moreover, in [3], the GTP binding, percent of control amounted to 72.9%. The GTP binding signal, raw median fluorescence (lower = inhibition) (MCF (arbitrary fluorescence units)) in [5] came out at 221.

With `COc1cc2c(cc1OC)-c1cc(NCc3ccccn3)nc(=O)n1CC2`, the result in assay [1], in assay [4] and in [6] was inactive. Moreover, the fluorescence, percent of control (lower = inhibition) in [2] is 30.7%. Further, the GTP binding, percent of control in [3] was found to be 68.3%. In addition, in assay [5], the GTP binding signal, raw median fluorescence (lower = inhibition) (MCF (arbitrary fluorescence units)) worked out at 182.

For the compound `O=C(O)c1ccc2c3c(cccc13)C(=O)N(OS(=O)(=O)c1ccccc1)C2=O`, the result in [1], in [4] and in [6] was inactive. Further, the fluorescence, percent of control (lower = inhibition) in assay [2] worked out at 33.5%. This compound also yielded a GTP binding, percent of control in assay [3] of 78.2%. In [5], this compound had a GTP binding signal, raw median fluorescence (lower = inhibition) (MCF (arbitrary fluorescence units)) of 191.

As to `CCOc1ccccc1CNCc1sc(C(=O)O)cc1C`, the compound was called inactive in [1], in [4] and in assay [6]. For the same compound, the fluorescence, percent of control (lower = inhibition) in [2] was found to be 59.6%. In [3], the GTP binding, percent of control turned out to be 79.1%. This compound also returned a GTP binding signal, raw median fluorescence (lower = inhibition) (MCF (arbitrary fluorescence units)) in [5] of 33.1.

Consider `O=C(COC(=O)c1ccc2c(c1[N+](=O)[O-])C(=O)c1ccccc1C2=O)NC1CC1`, for which the outcome in assay [1], in assay [4] and in assay [6] was inactive. For the same compound, the fluorescence, percent of control (lower = inhibition) in [2] came out at 29.3%. This compound displayed a GTP binding, percent of control in assay [3] of 72.9%. Moreover, in assay [5], the GTP binding signal, raw median fluorescence (lower = inhibition) (MCF (arbitrary fluorescence units)) is 178.

With `O=C(Nc1nc(-c2cccs2)cs1)c1cc2ccccc2oc1=O`, the outcome in [1], in assay [4] and in assay [6] was inactive. In addition, in assay [2], the fluorescence, percent of control (lower = inhibition) turned out to be 51.8%. Also, the GTP binding, percent of control in assay [3] is 130%. Besides, in assay [5], the GTP binding signal, raw median fluorescence (lower = inhibition) (MCF (arbitrary fluorescence units)) was 141.

With `COc1ccccc1CNCc1ccc(C(=O)O)s1`, the compound was called inactive in assay [1], in assay [4] and in assay [6]. The fluorescence, percent of control (lower = inhibition) in assay [2] turned out to be 64.5%. The GTP binding, percent of control in [3] was 87.8%. In addition, in assay [5], the GTP binding signal, raw median fluorescence (lower = inhibition) (MCF (arbitrary fluorescence units)) amounted to 33.8.

The term inhibition denotes the change of the read-out against control, counted positive when it falls. `O=C(OCC1O[C@@H](OC(=O)c2cc(O)c(O)c(O)c2)[C@@H](OC(=O)c2cc(O)c(O)c(O)c2)[C@@H](OC(=O)c2cc(O)c(O)c(O)c2)[C@@H]1OC(=O)c1cc(O)c(O)c(O)c1)c1cc(O)c(O)c(O)c1` (some centres undefined) came in with an RGS16–Galpha-o binding response in [7] of 51.1%. Also, in assay [8], the RGS19–Galpha-o binding response is -410%. In [9], this compound had an RGS7–Galpha-o binding response of 20.5%. Besides, the RGS8–Galpha-o binding response in assay [10] is 46.9%. Also, in assay [11], the inhibition is -1.9% (inactive). In addition, the results for the binding response (% of control) in assay [12] and in assay [15] were 35.2% (active) and -1.02% (active), respectively. The response (percent of control binding) in assay [13] is -10.3% (active); in [16], 46.8% [inhibitor] (active). For the same compound, the response (% of control binding) in [14] was 29.8% (active).

Take `CN(c1ccccc1)c1ccc(/C=c2\s/c(=C(/C#N)C(=O)C(C)(C)C)n(Cc3ccco3)c2=O)cc1`: in assay [7], the RGS16–Galpha-o binding response is 551%. In addition, in assay [8], the RGS19–Galpha-o binding response is 4650%. Also, the RGS7–Galpha-o binding response in [9] was found to be 421%. In addition, the RGS8–Galpha-o binding response in assay [10] was 134%.

As for `COc1ccc(/C=C/C(=O)c2cc(Br)ccc(=O)c2O)cc1`, the GFP response vs DMSO in assay [17] is 169% (active); in [18], 185% (active); in [19] it was 77.3% (inactive); in assay [20], 191% (active). Further, in assay [21], the percent response vs DMSO is 80% (inactive).
